Screening data as filed in PubChem BioAssay.
NPSR antag: qHTS Assay for Antagonists of the Neuropeptide S Receptor: cAMP Signal Transduction. Q6W5P4. CHO-NPSR cells, cAMP TR-FRET, antagonist mode. Potency, µM (highest dose often 38.3 µM), without a hit: at the top dose activity change, negative = inhibition, most hits filed as inhibitors. actives 1% (n = 220,000). AID 1461, 2008; further: on the % scale 0 is the no-effect control and ±100 the full control effect; nearly all actives have a fitted effect of over 50% in size
Target sequence (Q6W5P4 whole entry, looked up): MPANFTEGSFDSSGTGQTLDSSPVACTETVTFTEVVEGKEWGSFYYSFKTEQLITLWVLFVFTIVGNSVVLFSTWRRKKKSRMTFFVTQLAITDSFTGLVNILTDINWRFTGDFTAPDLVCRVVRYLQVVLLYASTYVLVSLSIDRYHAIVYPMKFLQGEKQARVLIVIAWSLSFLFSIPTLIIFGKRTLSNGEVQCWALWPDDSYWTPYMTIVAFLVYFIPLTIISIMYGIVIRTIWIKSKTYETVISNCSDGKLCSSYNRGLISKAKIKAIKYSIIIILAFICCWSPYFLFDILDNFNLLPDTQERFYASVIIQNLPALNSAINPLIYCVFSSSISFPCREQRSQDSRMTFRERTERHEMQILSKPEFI
ERK EGF inh: qHTS Assay for Inhibitors of the ERK Signaling Pathway using a Homogeneous Screening Assay; Stimulation with EGF; HEK293-V1b, EGF-stimulated phospho-ERK AlphaScreen; Potency, µM (titrated, usually from 11.5 µM), for the others: at the top dose activity change, negative = inhibition, most hits filed as inhibitors; actives 0.41% (n = 130,000); AID 1454, 2008;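 further: plate controls were stimulated vehicle wells for no effect and unstimulated vehicle basal for full effect; nearly all actives have a fitted effect of over 55% in size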
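Cell line HEK293 (stable V1b), low serum overnight. Pretreatment: compound 30 min, 37C. EGF 25 nM, 5 min. Detection: SureFire AlphaScreen, 5 h RT. AC50 via standard Hill equation.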
HTT ATP protect: qHTS Multiplex Assay to Identify Dual Action Probes in a Cell Model of Huntington: Cytoprotection (ATP); PC12 HTT-Q103 induced, cytoprotection, ATP luminescence, 40 h; Potency, µM (top dose mostly 56.4 µM), inactives show cytoprotection (ATP increase), actives largely listed as activators; actives 0.14% (n = 230,000); further: % of control where 0% means no effect; nearly all actives have a fitted effect of over 45% in size
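Huntington model: PC12 line, ecdysone-inducible HTTQ103 exon1–GFP, tebufenozide 100 nM. Test articles in a dose series. Endpoint luminescence from cellular ATP.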
IMPase Li inh: qHTS Assay for Identifying the Cell-Membrane Permeable IMPase Inhibitors: Potentiation with Lithium. actives 0.35% (n = 210,000). Potency, µM (top dose mostly 59.4 µM), without a hit: at the top dose activity, negative = IMPase inhibition, hits mostly inhibitors. CHO-M1 cells, IP1 TR-FRET (IP-One), carbachol + lithium;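 further: IP1 builds up when IMPase is blocked and the TR-FRET signal falls; plate controls were basal vehicle for no effect and high inhibitor control for full effect; nearly all actives have a fitted effect of over 50% in size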
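Steps: plate 2000 CHO-M1 cells per well and culture 16–30 h; add compound and lithium; incubate 30 min, 37C; add d2-IP1 tracer and Eu cryptate anti-IP1 antibody in lysis buffer; read after 10 min at room temperature.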
HttQ103 aggreg: qHTS Multiplex Assay to Identify Dual Action Probes in a Cell Model of Huntington: Aggregate Formation (GFP); actives 1.1% (n = 220,000); Potency, µM (series often up to 46.1 µM), inactives show at the top dose activity change, negative = inhibition, hits mostly inhibitors; PC12 HttQ103-GFP aggregates, Acumen cytometry, 40 h; AID 1688, 2009; further: on the % scale 0 is the no-effect control and ±100 the full control effect; nearly all actives have a fitted effect of over 60% in size
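Huntingtin Q103 exon 1–GFP aggregates in induced PC12 cells (100 nM tebufenozide) were quantified by cytometry from lysates, with compounds dosed in titration.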
* marks the source's active call; other numbers are inactive results; ? = inconclusive; nt = no result given; [ ] = remark or other dose. Hits are enriched below; roughly 1.9% of the tested compounds scored in any of these assays. The call rests on the fitted dose curve; in most records, active means well fitted curve in the direction sought with a large enough effect; inconclusive means small, poorly fitted or top-dose-only effect, or another doubt; inactive means no such curve, though single readings can be large; an effect the other way counts as inactive or inconclusive. Potency means the concentration at half of the fitted maximal effect.

SMILES	NPSR antag	ERK EGF inh	HTT ATP protect	IMPase Li inh	HttQ103 aggreg
CCC(C)CCCCC(=O)N[C@@H](CCN)C(=O)N[C@H](C(=O)N[C@@H](CCN)C(=O)N[C@H]1CCNC(=O)C([C@@H](C)O)NC(=O)[C@@H](CCN)NC(=O)[C@H](CCN)NC(=O)[C@H](CC(C)C)NC(=O)[C@@H](CC(C)C)NC(=O)[C@H](CCN)NC1=O)[C@@H](C)O (some centres undefined)	nt	nt	-84%	-1%	nt
CCOc1ccc(S(=O)(=O)O)c2cccnc12	nt	nt	-9%	nt	14%
COc1ccc(C(=O)c2c(C)c3ccccc3n2CC(O)CNC(C)C)cc1 (centres undefined)	1%	2%	nt	-7%	22µM*
COc1ccc2c(c1)O[C@@H](c1ccc3c(c1)OCO3)[C@H](OC(=O)NS(=O)(=O)c1ccc(C)cc1)C2=O	nt	-4%	-61%	21%	nt
O=C(Nc1cccc(S(=O)(=O)N2CCCCC2)c1)c1ccccc1NS(=O)(=O)c1ccc(F)cc1	-51%	-3%	17%[1.9 µM]	21%	29%
Nc1nc(N)nc(-c2cc(Cl)ccc2Cl)n1	nt	nt	7.9µM*	nt	1%
N#Cc1cccc(-c2ccc3ncnc(NCc4cccnc4)c3c2)c1	nt	15%	-13%	10%	nt
C=CCn1c(COc2ccccc2)nnc1SCC(=O)N/N=C/c1ccc(C)cc1	16%[46.1 µM]	nt	-4%	7%[38.3 µM]	9%
CCOC(=O)Cc1nnc2c(Nc3ccccc3F)nc3nonc3n12	-4%[46.1 µM]	nt	-1%[10 µM]	14%[38.3 µM]	16µM*
O=C(Nc1ccsc1C(=O)N1CCCCCC1)c1ccccc1	-20%[46.1 µM]	nt	-15%	-9%[38.3 µM]	-6%
O=c1[nH]c(=S)c2c(n1-c1ccccc1)CCC2	?	nt	-12%[0.074 µM]	10µM*	1%
CC(=O)Nc1cn(-c2ccccc2)nc1-c1ccccc1	5%	-4%	-32%	0%	-15%
CC(=O)Nc1ccc(S(=O)(=O)Nc2cccc(-c3nc4cc(C)ccc4o3)c2)cc1	nt	nt	-11%[0.074 µM]	nt	nt
Oc1c(CN2CCc3ccccc3C2)cc(Cl)c2cccnc12	6.3µM*	nt	-81%	21%[38.3 µM]	?
O=c1c(-c2ccc(Cl)cc2)nc2cnc(N3CCNCC3)nc2n1CCc1ccccc1	nt	nt	-100%	7%	nt
COc1ccc(OC)c2c(=S)c3ccccc3[nH]c12	nt	-1%	-7%	34%	nt
COc1ccc(-c2noc(CSc3nnc(Cc4ccccc4)n3-c3ccc(Cl)cc3)n2)cc1	?	nt	-88%	12%[38.3 µM]	?
Cc1ccc(-c2c(C#N)c(N)n3c(nc4ccccc43)c2C#N)cc1	-8%[46.1 µM]	nt	-7%[10 µM]	-23%	10µM*
Nc1ncnc(NCc2ccccc2)c1[N+](=O)[O-]	10%	1%	nt	-4%	11µM*
COc1ccc(C2C=C(c3ccc(Br)s3)Nc3ncnn32)cc1OC (centres undefined)	-3%[46.1 µM]	nt	-49%[10 µM]	-20%	11µM*
COc1ccc(OC)c(-c2c3c([nH]c(=S)c2C#N)CCCC3)c1	-19%	-13%	?	-8%	-11%
CO/N=C(\C)CCN1CCc2nc(-c3ccccc3)c(-c3ccccc3)cc2C1	nt	nt	-3%[10 µM]	nt	nt
N=c1n(CCN2CCCCC2)c2ccccc2n1CC(=O)c1ccc(Cl)c(Cl)c1	?	28µM*	15%[10 µM]	nt	25%[9.22 µM]
CCN(CC)C1=CC2=CC(=C(C#N)C#N)CCC2CC1 (centres undefined)	-23%	2%	-23%[10 µM]	18%	0.1µM*
Cc1cccc2nc(-c3ccco3)c(Nc3ccccc3)n12	-34%	-2%	-26%	3%	14%
SMILES	NPSR antag	ERK EGF inh	HTT ATP protect	IMPase Li inh	HttQ103 aggreg
Cc1ccc(SCCNC(=O)c2ccc(C)c(S(=O)(=O)Nc3ccccc3C)c2)cc1	?	nt	-65%	17%[38.3 µM]	18µM*
O=C(CSc1nc2ccccc2c(=O)n1-c1ccccc1)N1CCc2ccccc2C1	-16%	28µM*	6%[10 µM]	21%	?
O=S(=O)(Nc1nc2ccccc2nc1Cl)c1ccc(Br)cc1	-32%	44%	-6%	?	10µM*
O=C(Nc1ccc(Cl)c(S(=O)(=O)N2CCOCC2)c1)c1ccc(OCC2CCCO2)cc1 (centres undefined)	-18%	14µM*	-132%	13%	?
CCOc1ccc2c(c1)-c1c(ssc1=S)C(C)(C)N2C(=O)CSC1=NCCS1	-28%	18µM*	20%[10 µM]	17%	28%
COc1ccc(C(=O)N2CCC3(CCCN(C(=O)Nc4cccc(C#N)c4)C3)CC2)cc1	nt	8%	-45%	-31%	nt
Cc1ccc(/C=C/C2=C[C@]3(C)C[C@]2(C)[C@H](c2ccc(C)cc2)CC3=O)cc1	nt	3%	9%	9%	nt
Cc1ccc(C(=O)Nc2nnc(-c3ccco3)o2)cc1	20%	-1%	-3%[10 µM]	2%	-11%
O=C(CCc1nc(-c2ccccc2F)no1)Nc1ccc(Oc2ccccc2)cc1	0%[46.1 µM]	nt	-89%	11%[38.3 µM]	4µM*
O=C(CN1CCCC(O)C1)N1c2ccccc2Sc2ccc(C(F)(F)F)cc21 (centres undefined)	-20%[46.1 µM]	nt	-8%	nt	-2%
Cn1c(=N)c(S(=O)(=O)c2ccc(F)cc2)cc2c(=O)n3ccccc3nc21	-15%[46.1 µM]	nt	-23%[0.074 µM]	2%[38.3 µM]	7%
CN1c2ccccc2C(C)(C)[C@]12C=Cc1cc(O)ccc1O2	13µM*	nt	-5%	53%[38.3 µM]	-1%
Oc1ccc2ccccc2c1N=Nc1ccccn1	7.9µM*	nt	-76%	32%[38.3 µM]	?
COc1ccc(C(=O)c2coc3ccc(O)c(CN4CCCCC4)c23)cc1	?	nt	-11%[10 µM]	55%[38.3 µM]	-10%
CCCCCCCCCCCCCCCC(=O)C1=C(O)C(CO)OC1=O (centres undefined)	nt	nt	-9%	24%	nt
CCCCC[C@H](O)/C=C/C=C\C/C=C\CCCCC(=O)O	nt	-4%	nt	-3%	nt
O=C(Cn1cnc2c(cnn2-c2ccc(Cl)cc2)c1=O)NCCc1ccccc1	1%[46.1 µM]	nt	-5%	13µM*	29%
N#C/C(=C\C1=C(N2CCOCC2)C(=C\c2ccc(Cl)cc2)/CC1)C(=O)Nc1ccccc1F	-3%	?	27%[10 µM]	-3%	?
